Our source for the Potency and viability change, negative = cytotoxic values is PubChem BioAssay (Tox21).

Inconclusive results are not listed. Where a call stands in place of a potency, no number is given. A number with no mark means an inactive call. Activity calls are given as the source filed them. The call rests on the fitted dose curve; in most records, active means well fitted cell-killing curve with a large enough effect in the repeat runs; inconclusive means weak or mixed curves, or effect the other way; inactive means flat fitted curve, though single readings scatter.
Potency means the concentration at half of the fitted maximal effect.

This test is described as follows: cAMP Responsive Elements (CRE) small molecule antagonists, cell-based qHTS assay: qHTS cell viability counter screen (AID 2060913). Further: nearly all actives have a fitted effect of over 40% in size. Particulars: CRE-bla HEK293T viability, CellTiter-Glo luminescence, 5 h; series mostly up to 92.4 µM. A digest of the protocol:
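Cytotoxicity read in the same wells as the CRE-bla HEK293T antagonist assay: after 3 h compound with 0.25 uM NKH477 final and 2 h beta-lactamase substrate, CellTiter-Glo luminescence measured.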
`CCCCCCCC/C=C\CCCCCCCCOCCO`: the Potency is 79.4 µM (active).
With `CCOC(=O)c1cc(=O)c2c(OCC(COc3cccc4oc(C(=O)OCC)cc(=O)c34)OC(=O)[C@@H](N)CCCCN)cccc2o1`, the Potency result is “inactive”.
As for `CC(C(=O)O)c1ccc(C(=O)c2cccs2)cc1` (stereo not given), the Potency result was “inactive”.
On the same count and under the same terms, as for `Cc1ccc(S(=O)(=O)NC(=O)NC2CCCCC2)cc1`, the entry is “inactive”; as for `CCN(CC)CCOc1ccc(C(O)(Cc2ccc(Cl)cc2)c2ccc(C)cc2)cc1` (stereo not given), 26.6 µM (active); as for `O=C(O)c1cccc(C(F)(F)F)c1`, “inactive”.
For the molecule `COc1cc(C(=O)NCc2ccc(OCCN(C)C)cc2)cc(OC)c1OC`, the Potency entry is “inactive”.
Same read-out and setting: as for `COc1cc(Cl)ccc1Cl`, the entry is “inactive”.
Same read-out and setting: as for `Cn1cccc1`, the entry is “inactive”; as for `C=Cc1ccncc1`, “inactive”; as for `Cc1cccc(C)c1C`, “inactive”.
Same read-out and setting: as for `CCN(CC)CC(=O)Nc1c(C)cccc1C`, the entry is “inactive”; as for `C[C@H](N)C(=O)N[C@@H](C)C(=O)NC1[C@H]2CN(c3nc4c(cc3F)c(=O)c(C(=O)O)cn4-c3ccc(F)cc3F)C[C@@H]12` (stereo not given in full), “inactive”.
On to `CCCCC1CCC(=O)O1` (stereo not given), for which the Potency entry is “inactive”.
Still for that read-out and setting: as for `COc1ccccc1O`, the entry is “inactive”; as for `C[C@H](O)C(=O)Nc1c(I)c(C(=O)NC(CO)CO)c(I)c(C(=O)NC(CO)CO)c1I`, “inactive”.
On the same count and under the same terms, under `C=CCN(CC=C)CC=C` stands “inactive”.
As for `CN1[C@@H]2CC[C@@H]1CC(OC(=O)C(CO)c1ccccc1)C2` (stereo not given in full), the Potency result was “inactive”.
On to `O=C1CCCc2c1cc1ccc3cccc4ccc2c1c34`, for which the Potency entry was “inactive”.
On the same count and under the same terms, under `O=C(O)c1ccc2cc(O)ccc2c1` stands “inactive”; under `CCOC(=O)CC(C)C`, “inactive”; under `COC(=O)c1cc(Cl)ccc1NS(=O)(=O)C(F)(F)F`, “inactive”.
Regarding `O=C(N[C@H](CO)[C@H](O)c1ccc([N+](=O)[O-])cc1)C(Cl)Cl`, the Potency entry is “inactive”.
Consider `CC1(C)C(=O)N(Cl)C(=O)N1Br`, for which the Potency result is “inactive”.
Still for that read-out and setting: as for `O=c1cc(O)c(Cl)c[nH]1`, the entry is “inactive”.
`CCCCCCCCCC/C=C/C#N`: the Potency result is “inactive”.
`CC(C)(C)c1cc(Cc2cc(C(C)(C)C)c(O)c(C(C)(C)C)c2)cc(C(C)(C)C)c1O`: the Potency entry is “inactive”.
The same measure, in the same setting: under `COc1cc2[nH]c(=O)[nH]c(=O)c2cc1OC` stands “inactive”.
Take `CCCOC(C)=O`: the Potency result was “inactive”.
For `FC(F)(F)/C(=N\OCC1OCCO1)c1ccc(Cl)cc1`, the Potency entry was “inactive”.
For the molecule `C[C@]12CCC(=O)C=C1C=C[C@@H]1[C@@H]2CC[C@@]2(C)[C@H]1CC[C@@]21CCC(=O)O1`, the Potency entry is “inactive”.
Same read-out and setting: under `COc1cc([C@@H]2c3cc4c(cc3[C@@H](O[C@@H]3O[C@@H]5CO[C@@H](C)O[C@H]5[C@H](O)[C@H]3O)[C@H]3COC(=O)[C@H]23)OCO4)cc(OC)c1O` stands “inactive”; under `CCCCN(CCN(CCCC)C(=O)N1CCOCC1)C(=O)N1CCOCC1`, “inactive”.
The same measure, in the same setting: as for `CCCCOC(=O)[C@H](C)O`, the entry is “inactive”.
With `C1CCCCCCCCCCC1`, the viability change, negative = cytotoxic was 3.07% [at 18.9 µM].
On to `CCC(C)NC(N)=O` (stereo not given), for which the Potency entry was “inactive”.
Same read-out and setting: as for `O=c1cccc[nH]1`, the entry is “inactive”; as for `CCc1cccc(CC)c1NC(=O)CN(CC(=O)O)CC(=O)O`, “inactive”; as for `CCCCCCCCC`, “inactive”.
On the same count and under the same terms, under `CN(C/C=C/C#CC(C)(C)C)Cc1cccc2ccccc12` stands “inactive”.
